Screening results as filed in PubChem.
JMJD2C inh = inhibitors of human GASC-1 (JMJD2C) demethylase; Q9H3R0; GST-JMJD2C(1-420) H3K9me3 demethylation, DELFIA europium; inhibition, % at 2.35 µM; 0.069% of 330,000 active;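 active means more than half of a compound's replicate wells show inhibition beyond 50%, single wells judged on their own value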;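 further: signal counts dimethyl H3K9 product captured on neutravidin plate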
Target sequence (Q9H3R0 1-420 limits assumed): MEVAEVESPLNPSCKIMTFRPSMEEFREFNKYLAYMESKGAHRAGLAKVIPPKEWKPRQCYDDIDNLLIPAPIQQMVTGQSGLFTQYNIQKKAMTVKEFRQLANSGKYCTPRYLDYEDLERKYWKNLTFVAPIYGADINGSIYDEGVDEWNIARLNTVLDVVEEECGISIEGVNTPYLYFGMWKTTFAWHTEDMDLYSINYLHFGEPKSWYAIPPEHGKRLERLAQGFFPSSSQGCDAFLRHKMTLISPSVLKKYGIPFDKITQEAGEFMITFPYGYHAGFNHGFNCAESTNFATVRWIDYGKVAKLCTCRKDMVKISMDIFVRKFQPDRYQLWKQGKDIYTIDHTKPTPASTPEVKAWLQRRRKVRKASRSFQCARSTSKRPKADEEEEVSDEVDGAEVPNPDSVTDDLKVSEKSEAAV
p-CIP stab down = lowers stability of the mouse p/CIP coactivator protein; F442A p/CIP-EGFP cells, EGFP fluorescence, 16 h; decrease of EGFP signal, % at 10 µM; 0.01% of 290,000 active;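 active means EGFP signal decrease of at least 30% at 10 µM or well 3 SD below plate mean, unless failing retest; inactive means the rest, including hits failing retest or dose response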
GPR7 antagonist = antagonists of human GPR7 (neuropeptides B/W receptor 1); P48145; GPR7-expressing cells, fluorescence antagonist assay; inhibition, % at 4.4 µM; 1.1% of 290,000 active; in the data active means inhibition above about 16%, passing the limit was not always enough;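 further: cells stimulated with the agonist NPW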
VLA-4 inh = inhibition in a human VLA-4 binding assay | P13612 | VLA-4 expressing cells, ligand binding flow cytometry | inhibition, % (about 7 µM as worked out from the volumes in the protocol) | 0.2% of 330,000 active | AID 2557; in the data active means inhibition above about 50%
GPR7 antag cf = confirmation of human GPR7 antagonists; inhibition, % at 4.4 µM; 52% of 2,400 active; shares compounds with GPR7 antagonist; GPR7-expressing cells, calcium fluorescence antagonist mode; AID 1952; in the data active means inhibition above about 24%;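 further: stimulated with the GPR7 agonist NPW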
MCHR1 antag = MCHR1 (human) antagonism in GPR7 counter-screen | AID 2148 | MCHR1-expressing cells, fluorescence antagonist assay | inhibition, % at 4.4 µM | shares compounds with GPR7 antagonist | 62% of 2,400 active; in the data active means inhibition above about 22%
Each line names hits and unclear results; the compound was inactive in the other large screens (follow-up assays come after a bar, where shown). In the library only some 1.2% were active in any assay of this set; here they are far more common.

O=C(C/C=N\OCc1ccc([N+](=O)[O-])cc1)Nc1ccc(Cl)cc1	GPR7 antagonist 25.5 | GPR7 antag cf 30.6 | MCHR1 antag 39.8
O=C(CN1C2=NCCN2c2ccccc21)C12CC3CC(CC(C3)C1)C2	GPR7 antagonist 42.0 | GPR7 antag cf 40.3 | MCHR1 antag 31.6
CCN1CCN(c2ccc(S(=O)(=O)N3CCCCC3)cc2NC(=O)Cc2c(F)cccc2Cl)CC1	none
COC(=O)CCCNC(=O)c1ccc2oc(CCCc3ccccc3)nc2c1	none
CCN(CC(=O)Nc1c(F)cccc1F)C(=O)c1cc(S(=O)(=O)N(CC)CC)ccc1N1CCCCC1	GPR7 antagonist 29 | GPR7 antag cf 32 | MCHR1 antag 26
Cc1ccc(NC(=O)c2ccccc2F)cc1S(=O)(=O)N1CCCCCC1	GPR7 antagonist 22 | GPR7 antag cf inactive | MCHR1 antag 54
CCc1ccc(N2C(=O)CN(Cc3ccccc3)C2=S)cc1	GPR7 antagonist 39 | GPR7 antag cf inactive | MCHR1 antag inactive
Cc1cc(NC(=O)CSc2nc(C3CC3)nc3sc(C)c(C)c23)no1	none
CCN(CC(=O)NCc1cccs1)C(=O)C(c1ccccc1)c1ccccc1	none
Cc1ccc(S(=O)(=O)N(C)Cc2ccc(-c3nnco3)cc2)cc1	GPR7 antagonist 26 | GPR7 antag cf 47 | MCHR1 antag 42
COc1ccccc1N1CCN(CCCNc2c(C)c(=O)n(C)c(=O)n2C)CC1	none (no result: p-CIP stab down, GPR7 antagonist)
O=C(c1cc(COc2ccc(F)c(F)c2)on1)N1CCN(C2CCCCC2)C(=O)C1	GPR7 antagonist 27 | GPR7 antag cf inactive | MCHR1 antag inactive
CCN(CC)S(=O)(=O)c1ccc(N2Cc3ccccc3C2=N)cc1	GPR7 antagonist 22 | GPR7 antag cf inactive | MCHR1 antag inactive
CC1CCCCC1NC(=O)c1ccc(-n2cncn2)cc1 (stereo not drawn)	none (no result: p-CIP stab down, GPR7 antagonist)
COC(=O)CNC(c1ccccc1)c1cc(C)ccc1NC(=O)CNC(=O)OCc1ccccc1 (stereo not drawn)	GPR7 antagonist 39 | GPR7 antag cf 29 | MCHR1 antag inactive
CSc1ccccc1C(=O)N(C)Cc1ccccc1	none
COc1cc(/C=C2\SC(=Nc3ccc(Cl)c(C(=O)O)c3)NC2=O)c(Br)c(Br)c1O	GPR7 antagonist 40 | GPR7 antag cf 28 | MCHR1 antag 48
O=C(COc1ccc(F)cc1)N1CCc2ccccc2C1	GPR7 antagonist 28.0 | GPR7 antag cf inactive | MCHR1 antag inactive
Cc1cccc(NC(=O)CNC(=O)COc2cc(F)ccc2[N+](=O)[O-])c1C	none
O=C(Nc1ccc(C(F)(F)F)cc1)C1CCN(S(=O)(=O)c2ccc(N3CCCC3=O)cc2)CC1	GPR7 antagonist 22.7 | GPR7 antag cf inactive | MCHR1 antag 48.6
Cc1cc(N2CCCCC2)nc(NCc2ccccc2)n1	GPR7 antagonist 84.1 | GPR7 antag cf 73.4 | MCHR1 antag 88.9
O=C(COc1cccc(NC(=O)c2ccccc2)c1)c1ccc(F)cc1	none
CCCC1(c2ccccc2)NC(=O)N(CC(=O)c2[nH]c(C)c(C(=O)OCC)c2C)C1=O (stereo not drawn)	GPR7 antagonist 22 | GPR7 antag cf 27 | MCHR1 antag 45
NS(=O)(=O)c1cc(C(=O)OCCNC(=O)c2ccccc2)c(Cl)cc1Cl	none (no result: p-CIP stab down, GPR7 antagonist)
O=[N+]([O-])c1ccc(N2CCN(c3ccc(F)cc3)CC2)cc1	GPR7 antagonist 43.9 | GPR7 antag cf inactive | MCHR1 antag 37.2
O=C(COC(=O)COc1ccc(Cl)cc1)NC1CC1	none (no result: p-CIP stab down, GPR7 antagonist)
COC(=O)c1ccc(NC(=O)C(=O)N2CCN(C(=S)NCCc3ccccc3)CC2)cc1	GPR7 antagonist 22 | GPR7 antag cf inactive | MCHR1 antag inactive
O=S(=O)(Nc1cccnc1Cl)c1ccc2c(c1)OCCO2	none
CC(OC(=O)Cc1c[nH]c2ccccc12)C(=O)Nc1ccccc1F (stereo not drawn)	none (no result: p-CIP stab down, GPR7 antagonist)
O=C(CNS(=O)(=O)c1ccc(Br)s1)NCCc1ccc(Cl)cc1	GPR7 antagonist 25.3 | GPR7 antag cf inactive | MCHR1 antag 33.9
O=C(Nc1cccc(Cl)c1)Nc1ccon1	none
CC(C)CNS(=O)(=O)c1ccc(CCC(=O)N2CCN(c3ccc(F)cc3)CC2)cc1	GPR7 antagonist 29.9 | GPR7 antag cf inactive | MCHR1 antag 42.5
Cc1cc(C)n(-c2ccc(C(=O)Nc3ccc(S(=O)(=O)NCc4ccco4)cc3)cc2)n1	GPR7 antagonist 45 | GPR7 antag cf 67 | MCHR1 antag 70
